# According to PubChem BioAssay (Tox21):
# “And” between values parts separate entries of the source, which are not always exact repeats. Identical values can stand only once. Results filed as inconclusive are left out. Entries that show only a call come without a potency. The source made the active and inactive calls. The call rests on the fitted dose curve; in most records, active means well fitted cell-killing curve with a large enough effect in the repeat runs; inconclusive means weak or mixed curves, or effect the other way; inactive means flat fitted curve, though single readings scatter.
# Key:
# [1] = cAMP Responsive Elements (CRE) small molecule antagonists, cell-based qHTS assay: qHTS cell viability counter screen (AID 2060913); further: nearly all actives have a fitted effect of over 40% in size
# Method in brief: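 Cytotoxicity read in the same wells as the CRE-bla HEK293T antagonist assay: after 3 h compound with 0.25 uM NKH477 final and 2 h beta-lactamase substrate, CellTiter-Glo luminescence measured.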
# [2] = cAMP Responsive Elements (CRE) small molecule agonists, cell-based qHTS assay: qHTS cell viability counter screen (AID 2060914);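 further: viability read after 3 h of compound exposure; nearly all actives have a fitted effect of over 50% in size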
# Method in brief: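 Cells are seeded and incubated 18 h, treated with compounds in DMSO for 3 h, read for the bla reporter, then given CellTiter-Glo; luminescence is measured after 30 min at room temperature.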
# Potency means the concentration at half of the fitted maximal effect.
Compound,Potency [1],Potency [2]
CC(=O)c1ccc(S(=O)(=O)NC(=O)NC2CCCCC2)cc1,inactive,inactive
CN(C)CCOC(=O)COc1ccc(Cl)cc1,inactive,inactive
CN(C1CCCCC1)S(=O)(=O)c1ccccc1N,inactive,inactive
O=S(=O)(c1ccccc1)c1ccc(Cl)cc1,inactive,inactive
COc1ccc2cc1Oc1cc3c(cc1OC)CC[N+](C)(C)[C@H]3Cc1ccc(cc1)Oc1c(OC)c(OC)cc3c1[C@@H](C2)[N+](C)(C)CC3,inactive,inactive
C=C1CCC2CC1C2(C)C (stereo not given),inactive,inactive
CCCCNS(=O)(=O)c1ccccc1,inactive,inactive
O=C(Cn1ccnc1[N+](=O)[O-])NCc1ccccc1,inactive,inactive
O=C(Nc1ccc2c(c1)Cc1ccccc1-2)C(F)(F)F,inactive,inactive
CCCCCCCC/C=C\CCCCCCCC(=O)N(CCO)CCO,inactive,inactive
CC(=O)C(=O)O,inactive,inactive
CCn1c(=O)c2c(nc(/C=C/c3ccc(OC)c(OC)c3)n2C)n(CC)c1=O,inactive,inactive
Nc1ccc(Cl)cc1[N+](=O)[O-],inactive,inactive
C=CCOC(=O)CCCCCC,inactive,inactive
CCCCCCCCCC[N+](C)(C)[O-],inactive,inactive
CCc1cc(C(C)(C)C)c(O)c(C(C)(C)C)c1,inactive,inactive
CC(C)CCCCCOC(=O)CCS,inactive,inactive
COc1ccc(/C=C/S(=O)(=O)NC(=O)c2ccc(C)cc2Cl)cc1,inactive,inactive
FC(F)(F)c1ccccc1-n1ccnc1,inactive,inactive
CC(=O)CCC1=C(C)CCCC1(C)C,inactive,inactive
COc1ccc(CN(CCN(C)C)c2ccccn2)cc1,inactive,inactive
Nc1ccc2c(O)cc(S(=O)(=O)O)cc2c1,inactive,inactive
N[C@H](Cc1c[nH]c2ccccc12)C(=O)O,inactive,inactive
Cc1oc(C)c(C(=O)Nc2ccccc2)c1C,inactive,inactive
CO[C@@H]1[C@@H](OC(N)=O)[C@@H](O)[C@H](Oc2ccc3c(O)c(NC(=O)c4ccc(O)c(CC=C(C)C)c4)c(=O)oc3c2C)OC1(C)C,inactive,inactive

Compound,Potency [1],Potency [2]
O=P(OC(CCl)CCl)(OC(CCl)CCl)OC(CCl)CCl,inactive,inactive
CCc1ccccc1O,inactive,inactive
O=C[C@H](O)[C@@H](O)[C@H](O)[C@H](O)CO,inactive,inactive
O=c1c(-c2ccc(O)cc2)coc2cc(O)cc(O)c12,inactive,inactive
Nc1ccc2cc3ccccc3cc2c1,inactive,inactive
O=C(O)c1ccc[n+]([O-])c1,inactive,inactive
C[Si](C)(C)C,inactive,inactive
COC(=O)[C@@H]1[C@H]2C[C@H]3c4[nH]c5ccccc5c4CCN3C[C@@H]2CC[C@@H]1O,inactive,inactive
CCOC(=O)CN1CCCC1=O,inactive,inactive
CCCCCCCCN(C)CCCCCCCC,inactive,inactive
Oc1cc2ccccc2cc1O,inactive,inactive
CCCCCCCCCCCC(=O)[O][Sn]([CH2]CCC)([CH2]CCC)[O]C(=O)CCCCCCCCCCC,inactive,inactive
CCCCCCCCCCCCCC[N+](C)(C)Cc1ccccc1,55.3 µM (active) and 26.6 µM (active) and 15.8 mM (active),22 µM (active) and 11.9 µM (active)
CC1=C(/C=C/C(C)=C/C=C/C(C)=C/CO)C(C)(C)CCC1,inactive,inactive
Cc1ccc([N+](=O)[O-])cc1Cl,inactive,inactive
O=S(=O)(O)c1cc(Cl)c(Cl)cc1Cl,inactive,inactive
CCCCOCCOC(=O)COc1cc(Cl)c(Cl)cc1Cl,inactive,inactive
CCCCCCCCCCCCc1ccccc1,inactive,inactive
CNCCCC1c2ccccc2C=Cc2ccccc21,inactive,inactive
CCCc1ccc(O)cc1,inactive,inactive
COc1ccc(Cl)cc1C(=O)NCCc1ccc(S(=O)(=O)NC(=O)NC2CCCCC2)cc1,inactive,inactive
O=C(CN1CCNCC1)NC1CCCCC1,inactive,inactive
Cc1c(C(N)=O)cc([N+](=O)[O-])cc1[N+](=O)[O-],inactive,inactive
CN(C)c1ccc(C(c2ccccc2)c2ccc(N(C)C)cc2)cc1,inactive,inactive
COc1cc(N)c(Cl)cc1C(=O)NC1CCN(Cc2ccccc2)CC1,inactive,inactive
